Compounds without any hit were thinned out: in the full panel of roughly 83,000, 20% have a hit.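 Growth was measured after 48 h exposure to one concentration of compound in 96-well plates. Values under 10 count as active.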 A number with no mark means an inactive call. Calls of active or inactive are those of the source.
system: HCT-116 colon; experiment: NCI-60 one-dose screen, 48 h (100 = growth as untreated, 0 = no growth, -100 = all killed); settings: 10 µM unless noted

| Structure (SMILES) | growth |
| --- | --- |
| O=C1NCCS(=O)(=O)/C1=C\C=C\c1cccc(C(F)(F)F)c1 | -41.8% (active) |
| COC(=O)c1cc(-c2ccc(OC)c(OC)c2)[nH]c1N/N=C/c1c(Cl)cccc1Cl | 14.5% |
| Oc1cccc(-c2nc(-c3n[nH]c(=S)n3-c3ccccc3)cc3c2[nH]c2ccccc23)c1 | 10.6% |

system: HCC-2998 colon; experiment: as above; settings: 10 µM unless noted

| Structure (SMILES) | growth |
| --- | --- |
| Cc1c(C(=O)C(SC(=S)N2CCOCC2)SC(=S)N2CCOCC2)nnn1-c1ccc([N+](=O)[O-])cc1 | 104% |
| CC(=O)Cc1nsc(NC(=O)c2cc(-c3cc(Cl)ccc3Cl)oc2C)n1 | 103% |
| COc1cc2ncnc(Nc3ccc(S(=O)(=O)Nc4cc(C)on4)cc3)c2cc1OCCCN1CCOCC1 | 107% |
| O=C(c1ccc(F)cc1)C1CCN(CCn2c(=O)[nH]c3ccccc3c2=O)CC1 | 105% |
| C=CCNc1ccc2c3c(cccc13)C(=O)N(CC=C)C2=O | 106% |
| COC(CCP(=O)(c1ccccc1)c1ccccc1)(C(=O)c1ccccc1)c1ccccc1 (configuration not stated) | 72.7% |
| COc1cc2c(c(OC)c1OC)C(=O)CC(c1cccc(C(=O)Nc3ccc(Br)cc3)c1)O2 (configuration not stated) | 92.1% |
| COc1cc(-c2ccc(-c3ccc(C(=N)N)s3)s2)cc(OC)c1OC | 49.7% |
| [2H]C([2H])([2H])Oc1ccc(/C=C/C(=O)/C=C(/C=C/c2ccc(OC([2H])([2H])[2H])c(OC([2H])([2H])[2H])c2OC([2H])([2H])[2H])OB(F)F)c(OC([2H])([2H])[2H])c1OC([2H])([2H])[2H] | 120% |
| O=C(O)c1nn(-c2ccc(Cl)cc2)nc1N1CCCC1 | 103% |
| COCCn1cc(-c2nc(-c3cc4cccnc4n3C)cs2)c2cc(OC)ccc21 | 39.6% |
| CCOc1cc(\C=N/N=C(N)/C(N)=N\N=C/c2ccc(O)c(OCC)c2)ccc1O | 98.6% |
| CC(C)=CCC[C@](C)(O)C1CC[C@]2(C)[C@@H]1CC[C@@H]1[C@@]3(C)CC/C(=N\OCCC#N)C(C)(C)[C@@H]3CC[C@]12C (some centres not stated) | 84.5% |
| CCCc1cc(CCC)n2nc(N)nc2n1 | 98.1% |
| CC(CN)[C@@H]1CC[C@]2(CO)CC[C@]3(C)[C@H](CC[C@@H]4[C@@]5(C)CCC(NCCO)C(C)(C)[C@@H]5CC[C@]43C)[C@@H]12 (some centres not stated) | -26.8% (active) |
| COc1cccc(C(=O)Nc2cccc(NC(=O)c3ccccn3)c2)c1 | 83.2% |
| Cc1ccc(S(=O)(=O)c2nc(-c3ccccc3)oc2S(C)=O)cc1 (configuration not stated) | 70.5% |
| O=[N+]([O-])c1ccc(Oc2cccc3c(Oc4ccc([N+](=O)[O-])cc4[N+](=O)[O-])cccc23)c([N+](=O)[O-])c1 | 110% |
| CC1(C)CC(=O)C2=C(C1)OC(C(=O)c1ccccc1)C2c1cccc(Oc2ccccc2)c1 (configuration not stated) | 71.9% |
| Cn1cc(-c2nc(-c3c[nH]c4c(Cl)nccc34)cs2)c2ccccc21 | 94.5% |

| Structure (SMILES) | growth |
| --- | --- |
| CCCCCN(CCCCC)CC(O)c1c(Cl)ccc2ccccc12 (configuration not stated) | 70.8% |
| COc1cccc2cc(N(C)c3ncnc4ccccc34)ccc12 | 21.2% |
| CN1C(=O)N(C)C2C1NN=c1s/c(=C\c3ccccc3F)c(=O)n12 (configuration not stated) | 5.08% (active) |
| C#Cc1ccc(NC(=O)Cc2ccc(/C=C/C(=O)c3nccn3C)cc2)cc1 | 82.3% |
| O=C1C2C(c3cccs3)C=C(c3ccc(Cl)cc3)N2C(=S)N1c1ccccc1 (configuration not stated) | 111% |
| Cc1cc2nc(C(Cl)Cl)nc(-c3ccccc3)n2n1 | 28.5% |
| O=C(NS(=O)(=O)c1ccccc1)n1cc(-c2ccncc2)c(-c2cc(O)cc(Cl)c2)n1 | 128% |
| CCOC(=O)c1cc(C(=O)c2cc(OC)cc(OC)c2)n2ncccc12 | 66.7% |
| CC1=C2[C@@H](CC1)[C@]1(C)O[C@@](C(C)C)(C[C@H]1OC(=O)CO)[C@H]2OC(=O)CCCc1ccccc1 | 84% |
| O=C1/C(=C/c2cccc(Br)c2)COc2ccc(O)c(O)c21 | -58.8% (active) |
| Nc1nc(N)c2c(n1)NC(c1cccc(Nc3ccnc4cc(C(F)(F)F)ccc34)c1)CC(c1ccc(Cl)cc1)=N2 (configuration not stated) | 51.8% |
| COc1ccc2c(c1)c(-c1nc(-c3cn(C)c4ccncc34)cs1)cn2C | -54.1% (active) |
| Cc1[nH]c(C(=O)Nc2ccc(C(N)=O)cc2OC(C)C)c(Cl)c1Cl | 110% |
| COc1cc2nc3cc([N+](=O)[O-])ccc3c(NCCCNCCO)c2cc1OC | -47.9% (active) |
| CC1OC(C(=O)N2CCN(CCO)CC2)CC1COC1CCCCC1 (configuration not stated) | 109% [50 µM] |
| CC(C)(C)CC(C)(C)Nc1c(-c2c(O)c3ccccc3oc2=O)nc2sccn12 | 98.5% |
| O=C1NCCS(=O)(=O)/C1=C\C=C\c1cccc(C(F)(F)F)c1 | 19.6% |
| COC(=O)c1cc(-c2ccc(OC)c(OC)c2)[nH]c1N/N=C/c1c(Cl)cccc1Cl | 53.2% |
| Oc1cccc(-c2nc(-c3n[nH]c(=S)n3-c3ccccc3)cc3c2[nH]c2ccccc23)c1 | -15.2% (active) |
